Screens as filed in PubChem.
The list is a sample of the results.
aSyn 5UTR act: Activators working through SNCA 5'UTR binding (MLPCN); alpha-synuclein 5'UTR reporter, activators screen; activity score, % (tested at 7.5 µM), hits read low; hit rate 7.1% among 300,000; in the data active = activity score below about -60%
Numbers without * were called inactive.

SMILES	aSyn 5UTR act
c1ccc(C(Cc2nc(-c3ccccn3)no2)c2ccccc2)cc1	-132.0*
COc1ccc(NC(=O)Nc2cccs2)cc1Cl	-166.9*
O=C(COc1ccc2c(c1)OCO2)Nc1ccccc1C(F)(F)F	-114.2*
CCN(CC)S(=O)(=O)c1cc(C(=O)Oc2cccc(-c3cnc4ccccc4n3)c2)ccc1OC	-171.0*
O=C(NCCc1ccccc1Cl)c1ccc2nc3ccccc3c(=O)n2c1	-100.2*
COc1cccc2cc(C(=O)Nc3cccc(C)n3)c(=O)oc12	-166.6*
COc1ccc(/C=C/c2nnc(NC(=O)C(C)(C)C)s2)cc1	-96.0*
COc1ccc(C(=O)c2cc([N+](=O)[O-])ccc2N2CCOCC2)cc1	58.3
COc1ccc(OCc2cc(C(=O)NCC3CCCCO3)no2)c(Cl)c1 (stereo unspecified)	-152.4*
O=C(/C(N=Nc1cccc(C(F)(F)F)c1)=C(/O)c1cccs1)C(F)(F)F	-62.3*
N#Cc1nc(-c2ccc(OCc3ccccc3Cl)cc2)oc1NCCCn1ccnc1	-65.0*
Cc1c(C)n(C)c2ccc(C(=O)NCCc3ccco3)cc12	-74.4*
CCCc1nnc(NC(=O)C23CC4CC(CC(C4)C2)C3)s1	-117.6*
O=C(N/C(=C/c1cccc(Br)c1)c1nc(=S)[nH][nH]1)c1ccccc1	-77.1*
COc1ccc(C2CC(c3ccc(Br)cc3)=NN2C(=S)Nc2ccccc2)cc1 (stereo unspecified)	-78.1*
Cc1ccc(C(=O)Nc2nc3ccccc3c(=O)s2)cc1	-189.9*
CCCC1=[N+](CC(=O)c2ccccc2)CCn2c(C)ccc21	-74.3*
O=C(Cc1cccs1)Nc1nc2ccccc2s1	-82.2*
CC(C)C(OC(=O)c1ccccc1)c1nccc2ccccc12 (stereo unspecified)	-115.9*
COc1ccccc1C(=O)NNC(=S)Nc1ccccc1	-107.1*
Cc1ccc(C(=O)N=c2sccn2C)cc1S(=O)(=O)N1CCOCC1	-160.1*
C/C(=N/OCc1ccc(Br)cc1)c1ccccn1	-122.7*
Cc1nn(C)cc1C(=O)NNC(=S)Nc1ccccc1	-110.3*
Fc1ccccc1OCCSc1ncnc2nc[nH]c12	-99.9*
CCNC(=O)C(=O)Nc1ccc(OC)c(Cl)c1	-83.4*
SMILES	aSyn 5UTR act
COc1cccc(-c2noc(-c3cccnc3)n2)c1	-152.5*
c1ccc(-c2cnnc(-c3ccccn3)n2)cc1	-132.8*
Cc1cccc2sc(N(CCCN(C)C)C(=O)c3ccc4ncsc4c3)nc12	-91.9*
Cc1ccc2nc(NC(=O)COC(=O)c3ccco3)sc2c1	-96.9*
COc1cc(/C=C2/SC(=S)N(CC3CCCO3)C2=O)ccc1O (stereo unspecified)	-95.2*
C/C(=N\Nc1nc(N)cc(Cl)n1)c1ccc(F)cc1	-71.1*
COc1cc2c(cc1OC)-c1c(OC)c(OC)cc3ccnc(c13)C2=O	110.2
CC(/C=N/NC(=O)Cc1cccn1C)=C\c1ccco1	-69.4*
Cc1nc2ccc(NC(=O)Cc3cccc(F)c3)cc2s1	-80.3*
Cc1cc(NC(=O)C(Cl)c2ccccc2)no1 (stereo unspecified)	-74.0*
COc1cnn(-c2ccc(C)cc2)c(=O)c1SCc1ccccc1	-76.8*
CC(=O)N/C(=N\c1nc(C)cc(C)n1)Nc1ccc2ccccc2c1	-166.5*
O=C(NCc1ccccn1)Nc1cccc(Cl)c1	-176.5*
COc1ccc(C(=O)CNc2cccc(F)c2)cc1	-101.2*
CCS(=O)(=O)n1nc(-c2ccc(Cl)cc2)nc1SCc1ccccc1	-109.6*
COc1ccc2oc(=O)c(C(=O)N3CCN(c4ccccc4)CC3)cc2c1	-68.1*
C=CCc1c(C)nc(SC)nc1Nc1ccc(C(C)=O)cc1	-75.9*
O=C(Nc1ccc2c(c1)OCO2)OCc1ccccc1	-123.5*
O=C(Nc1ccc(-c2nc3ccccc3[nH]2)cc1)c1ccco1	-133.4*
Cc1cccc(-c2nnc(SCC(=O)N3CCOCC3)o2)c1	-70.2*
COc1ccc(C2=NOC(C(=O)NCC(C)C)C2)cc1 (stereo unspecified)	-106.7*
CCOCC(=O)Nc1nc2ccc(C)cc2s1	-85.1*
COc1ncccc1-c1nnn(-c2ccc(F)cc2)n1	-97.0*
COc1ccc(NC(=O)Nc2nnc(C(C)C)s2)cc1	-134.9*
O=C(Nc1ccc(Cl)c(Cl)c1)Nc1ccccn1	-177.7*
SMILES	aSyn 5UTR act
O=C(Cc1ccccc1)Nc1ccc(NC(=O)c2ccccc2)nc1	-183.6*
CC(C)c1ccc(NC(=O)Nc2cnccn2)cc1	-211.5*
CCOC(=O)C(C)On1c(-c2cccc(Cl)c2)nc2ccc([N+](=O)[O-])cc21 (stereo unspecified)	-62.0*
Cc1ccc(C(=O)Oc2ccc(/C=N/NC(N)=O)cc2)cc1	-123.7*
O=C(CCc1ccccc1)Nc1c(F)cccc1F	-133.3*
COc1ccc(OCc2cc(C(=O)NC(C)Cn3cncn3)no2)c(Cl)c1 (stereo unspecified)	-62.0*
CN1CCN(c2ccc(NC(=O)c3cc4ccccc4o3)cc2)CC1	-64.0*
CC(=O)OCC(=O)Nc1ccc(N=Nc2ccccc2)cc1	-142.9*
COc1ccc(C(=O)Nc2ccc(OC)c(OC)c2)cc1	-97.6*
COc1ccc2nc(NC(=O)Cc3cccs3)sc2c1	-131.8*
O=C(Nc1ccc2c(c1)OCO2)c1ccc(CN2CCOCC2)cc1	-104.0*
CC(C)Cc1cc(C(=O)Nc2ccc(Br)cc2)no1	-137.1*
COc1cc2c(cc1OC)CN(c1ccc(F)cc1[N+](=O)[O-])CC2	-79.0*
O=C(c1cc2ccccc2o1)c1nc2c(n1O)CCCCC2	-72.6*
Cc1ccccc1Cn1ccc(-c2ccc3c(c2)OCO3)n1	-129.7*
COc1cc(OC)cc(C(=O)NC(=S)NNC(=O)c2cnccn2)c1	73.2
Cc1[nH]n(-c2ccc([N+](=O)[O-])cc2)c(=O)c1C=NCC1CCCO1 (stereo unspecified)	-88.0*
Cc1ccc(-c2nc3nc4ccccc4nc3n2Cc2ccco2)cc1	-124.5*
CC(C)N(Cc1cn[nH]c1-c1ccc(-c2ccccc2)cc1)Cc1nccn1C	-105.8*
Cc1ccc(/C=C/C(=O)Nc2nccs2)o1	-156.8*
COC(=O)c1ccc(N2CCN(c3ccccc3)CC2)c(N)c1	-133.5*
Cc1cc(C)c(C(CC(=O)c2cccs2)C(C#N)C#N)c(C)c1 (stereo unspecified)	-188.7*
CC1CCN(C(=O)Cn2cnc3c(cnn3C(C)(C)C)c2=O)CC1	-85.1*
CCCCOc1ccc(CSc2nc(C)[nH]c2[N+](=O)[O-])cc1[N+](=O)[O-]	-64.9*
CC(=O)c1c(C)[nH]c(C(=O)OCCOc2ccccc2)c1C	66.8
SMILES	aSyn 5UTR act
c1ccc(Nc2nc3ccccc3n3nnnc23)cc1	-74.5*
C=CCSc1nnc(NC(=O)C2=COCCO2)s1	-81.7*
Cc1ccoc1C(=O)Nc1ccc(CC(=O)O)cc1	83.9
Cc1nc(/C(N)=N/OC(=O)c2ccccc2Cl)c(C(F)(F)F)o1	-131.1*
CC(=O)c1ccc(NC(=O)Cc2ccsc2)cc1	-78.7*
O=C1OC2(CCCCC2)OC(=O)C1=CNc1ccc2c(c1)OCO2	-83.3*
CCOc1ccc(C2=Nn3c(nnc3-c3ccccc3OC)SC2)cc1	108.9
Cc1ccc(-c2cc(-c3cccs3)[nH]n2)c(O)c1	-127.7*
Oc1cc(NCc2cccnc2)ccc1-c1nc2ccccc2o1	-100.0*
N#C/C(=C/C=C/c1ccccc1)C(=O)Nc1ccccc1	-108.6*
O=C(Nc1ccccc1)Nc1ccc(Nc2ccccc2)cc1	-111.1*
O=C1c2ccccc2C(=O)c2c1ccc1c(=O)n(-c3ccccc3)[nH]c21	-109.7*
Cc1cc(C(=O)CN2C(=O)c3ccccc3S2(=O)=O)c(C)n1-c1ccccc1	120.1
CCN1CCCC1CNC(=O)c1cc(COc2ccc(C)c(C)c2)on1 (stereo unspecified)	-62.8*
CC(C)(C)c1ccc(CSc2nc(N)cc(=O)[nH]2)cc1	-79.3*
COc1ccc(CCN2CC(C(=O)N(C)Cc3ccc(C)o3)CCC2=O)cc1 (stereo unspecified)	-86.9*
COc1cccc(C2CC(=O)Nc3cc4c(cc32)CCC4)c1 (stereo unspecified)	84.2
